The source of these data is PubChem BioAssay (NCATS).

A short description of assay [1]: P-glycoprotein substrates identified in KB-8-5-11 adenocarcinoma cell line, qHTS therapeutic library screen (AID 1346987). Further: nearly all actives have a fitted effect of over 65% in size. Further: potency means the concentration at half of the fitted maximal effect. In short, it runs like this:
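Luminescence from CellTiter-Glo, read 5 min after addition, quantified survival of KB-8-5-11 (P-gp-overexpressing) cells exposed to compounds for 72 h. AC50 was derived from concentration-response curves.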

The subject of assay [2] is Zika virus NS2B-NS3 protease (linked construct). The assay is described as follows: Confirmatory screen NINDS AMC qHTS for Zika virus inhibitors (AID 1347152). Further: nearly all actives have a fitted effect of over 70% in size. Further: potency means the concentration at half of the fitted maximal effect. The procedure, abridged: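 Enzyme (1 nM, linked construct) was preincubated with compound for 15 minutes at room temperature in 10 mM Tris-HCl pH 8.0 with 0.01% Tween 20. Bz-Nle-Lys-Arg-Arg-AMC was then added to 10 microM, and AMC fluorescence was recorded immediately and after 15 minutes.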

The subject of assay [3] is Zika virus NS2B-NS3 protease. The assay can be described thus: Primary screen GU AMC qHTS for Zika virus inhibitors (AID 1347154). Further: nearly all actives have a fitted effect of over 70% in size. The procedure, abridged: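 Unlinked Zika NS2B hydrophilic domain–NS3 protease complex at 25 nM in 10 mM Tris-HCl pH 8.0, 0.01% Tween 20, with an AMC peptide substrate. Fluorescence change (340/450 nm) over 15 min at room temperature, normalized to controls, fitted to 4-parameter Hill.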

Assay [4] concerns Zika virus NS2B-NS3 protease (unlinked complex). The assay is described as follows: Confirmatory screen GU AMC qHTS for Zika virus inhibitors (AID 1347153).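 Further: enzyme at 25 nM with substrate at 10 µM below its Km of 18.3 µM; potency means the concentration at half of the fitted maximal effect; nearly all actives have a fitted effect of over 70% in size.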 The conditions noted are these: Recombinant NS2B-NS3 protease, AMC substrate fluorescence. The procedure, abridged:
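Unlinked NS2B-NS3 complex (25 nM) in 10 mM Tris-HCl pH 8.0, 0.01% Tween 20 preincubated 15 min with compound, then 10 microM Bz-Nle-KRR-AMC (Km 18.3 µM). Fluorescence change over 15 min, normalized, Hill-fitted.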

In assay [5] the target is Atrial natriuretic peptide receptor 1 (Homo sapiens) (UniProt P16066). The assay can be described thus: Natriuretic polypeptide receptor (hNpr1) antagonism - Pilot screen (AID 1347049; calls by dose curve;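 further: agonist-evoked cGMP luminescence read 20 min after hNppA addition; series mostly up to about 58 µM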). In short, it runs like this:
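cGMP-sensor HEK293/hNpr1 cells, 1500/well, plated overnight at 37C. 2% GloSensor reagent, 2 h RT. Compound (23 nL pin transfer) 30 min RT, baseline luminescence pre-read. 0.1 nM hNppA, 20 min RT, post-read.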

Assay [6] deals with Atrial natriuretic peptide receptor 2 (Homo sapiens) (UniProt P20594). The assay can be described thus: Natriuretic polypeptide receptor (hNpr2) antagonism - Pilot subtype selectivity assay (AID 1347050; calls by dose curve; further: potency means the concentration at half of the fitted maximal effect). In short, it runs like this: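 Luminescence from a genetically encoded cGMP luciferase biosensor in hNpr2-expressing HEK293 cells is read before and 20 min after adding 1 nM hNppC. Test compounds, in interplate 1:5 titrations, are added 30-50 min ahead of the agonist.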
Chain of Atrial natriuretic peptide receptor 2 (Homo sapiens) (P20594 whole entry, looked up): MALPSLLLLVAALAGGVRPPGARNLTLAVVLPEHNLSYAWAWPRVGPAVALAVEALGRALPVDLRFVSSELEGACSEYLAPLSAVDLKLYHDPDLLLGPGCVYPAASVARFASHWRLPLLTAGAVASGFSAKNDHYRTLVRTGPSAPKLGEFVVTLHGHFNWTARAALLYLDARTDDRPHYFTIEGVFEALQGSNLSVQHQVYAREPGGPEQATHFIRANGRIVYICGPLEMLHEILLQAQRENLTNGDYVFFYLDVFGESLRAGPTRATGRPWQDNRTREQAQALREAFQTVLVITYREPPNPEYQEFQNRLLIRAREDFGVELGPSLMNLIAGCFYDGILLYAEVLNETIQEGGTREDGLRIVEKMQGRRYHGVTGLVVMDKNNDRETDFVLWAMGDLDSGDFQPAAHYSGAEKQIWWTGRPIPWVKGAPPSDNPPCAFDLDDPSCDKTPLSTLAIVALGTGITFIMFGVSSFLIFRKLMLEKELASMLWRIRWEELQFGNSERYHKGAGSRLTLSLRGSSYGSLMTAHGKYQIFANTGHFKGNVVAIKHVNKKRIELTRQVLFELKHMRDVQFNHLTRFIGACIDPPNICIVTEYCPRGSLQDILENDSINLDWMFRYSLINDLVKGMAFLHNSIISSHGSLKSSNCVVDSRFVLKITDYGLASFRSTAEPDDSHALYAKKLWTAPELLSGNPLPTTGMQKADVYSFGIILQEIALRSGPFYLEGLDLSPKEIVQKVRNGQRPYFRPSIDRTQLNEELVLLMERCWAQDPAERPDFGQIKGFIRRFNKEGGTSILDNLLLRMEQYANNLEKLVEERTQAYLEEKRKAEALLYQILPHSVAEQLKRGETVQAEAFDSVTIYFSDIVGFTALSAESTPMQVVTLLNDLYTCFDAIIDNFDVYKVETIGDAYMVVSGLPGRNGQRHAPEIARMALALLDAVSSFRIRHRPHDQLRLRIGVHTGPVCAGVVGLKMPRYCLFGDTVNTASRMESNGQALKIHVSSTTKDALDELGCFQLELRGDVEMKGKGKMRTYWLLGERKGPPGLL

Assay [7] concerns the target T1, Tyrosine-protein phosphatase non-receptor type substrate 1 (Homo sapiens) + Leukocyte surface antigen CD47 (Homo sapiens) (UniProt P78324+Q08722). The assay is described as follows: CD47-SIRPalpha protein protein interaction - LANCE assay qHTS validation (AID 1347057; active means well fitted curve in the direction sought with a large enough effect in the signal ratio, with a control signal flat, not every such curve was filed as active; the % refers to the signal ratio; further: series mostly up to about 38 µM). In short, it runs like this:
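Inhibition of soluble CD47/SIRPalpha ectodomain association by titrated compounds, measured as 665/615 nm time-resolved FRET ratio after sequential 30 min room-temperature incubations.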

For assay [8], the target named is T1, Tyrosine-protein phosphatase non-receptor type substrate 1 (Homo sapiens) + Leukocyte surface antigen CD47 (Homo sapiens). The assay can be described thus: CD47-SIRPalpha protein protein interaction - HTRF assay qHTS validation (AID 1347058; active means well fitted curve in the direction sought with a large enough effect in the signal ratio, not every such curve was filed as active; the % refers to the signal ratio; further: series mostly up to about 38 µM). In short, it runs like this:
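Soluble extracellular domains (6His-CD47, Avi-tag-biotinylated SIRPalpha) in PBS pH 7.4 with 0.05% IGEPAL CA-630. Compounds were preincubated 30 min at RT with CD47 and anti-His-Eu, then SIRPalpha and SAV-XL665 were added. TR-FRET 665/615 ratio.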

The target is the same in assay [9]. The assay can be described thus: CD47-SIRPalpha protein protein interaction - Alpha assay qHTS validation (AID 1347059).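 Further: bead proximity luminescence from CD47 binding SIRPalpha after compound preincubation with SIRPalpha.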 The procedure, abridged: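 SIRPalpha-biotin 25 nM + cpd, 30 min RT, dark; add CD47-His 12.5 nM, 30 min; add Ni-NTA/SAV beads 10 ug/mL, 30 min; AlphaScreen. Buffer PBS pH 7.4 + 0.05% IGEPAL CA-630. Non-biotinylated SIRPalpha as control inhibitor.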

The target of assay [10] is Parathyroid hormone/parathyroid hormone-related peptide receptor (Homo sapiens) (UniProt Q03431). The assay can be described thus: qHTS for PTHR1 Agonists: Optimization Screen against the NCGC LOPAC library (AID 1347079).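 Further: GloSensor cAMP luminescence in HEK-293 GP2 cells expressing human PTHR1 with IBMX.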 In short, it runs like this: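 HEK-293 GP2 cells, PTHR1 + GloSensor cAMP; 3000 cells/well, o/n. Luciferin + IBMX 0.5mM each (stock), 1 hr 37C. Cpd titration, 1 hr 37C. Lum after 15 min RT. Ctrl M-PTH(1-15) top 10uM.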
Chain of Parathyroid hormone/parathyroid hormone-related peptide receptor (Homo sapiens) (Q03431 whole entry, looked up): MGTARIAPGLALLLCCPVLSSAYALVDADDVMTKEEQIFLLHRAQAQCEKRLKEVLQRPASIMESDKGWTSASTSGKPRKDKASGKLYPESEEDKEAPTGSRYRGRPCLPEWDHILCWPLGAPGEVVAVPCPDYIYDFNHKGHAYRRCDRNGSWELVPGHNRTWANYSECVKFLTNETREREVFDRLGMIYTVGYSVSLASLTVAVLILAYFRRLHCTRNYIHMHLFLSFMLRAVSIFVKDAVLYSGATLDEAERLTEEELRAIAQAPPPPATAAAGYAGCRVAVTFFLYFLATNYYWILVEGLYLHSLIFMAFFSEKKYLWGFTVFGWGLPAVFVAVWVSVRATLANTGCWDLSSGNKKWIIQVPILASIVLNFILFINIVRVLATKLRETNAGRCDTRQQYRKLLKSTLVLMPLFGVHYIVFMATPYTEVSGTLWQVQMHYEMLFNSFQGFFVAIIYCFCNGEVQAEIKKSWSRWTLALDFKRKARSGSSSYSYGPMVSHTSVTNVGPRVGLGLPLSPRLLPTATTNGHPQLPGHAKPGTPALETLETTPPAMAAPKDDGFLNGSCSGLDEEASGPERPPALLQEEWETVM

The nature of assay [11]: qHTS of pediatric cancer cell lines to identify multiple opportunities for drug repurposing: Primary screen for SJ-GBM2 cells (AID 1347091). Further: potency means the concentration at half of the fitted maximal effect. The conditions noted are these: SJ-GBM2 viability, CellTiter-Glo luminescence, 48 h. The procedure, abridged: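 Viability measured as metabolically active cells via CellTiter-Glo luminescence following 48 hours of compound exposure, 11-point dilutions in confirmatory testing. 500-1,000 cells/well plated 5 hours before dosing; controls were DMSO and 2.3 µM bortezomib.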

Assay [12] in a line: qHTS of pediatric cancer cell lines to identify multiple opportunities for drug repurposing: Primary screen for Saos-2 cells (AID 1347097). Further: potency means the concentration at half of the fitted maximal effect; nearly all actives have a fitted effect of over 40% in size. The conditions noted are these: Saos-2 viability, CellTiter-Glo ATP luminescence, 48 h. In short, it runs like this: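 500-1,000 cells/well; 5 h pre-incubation 37 °C/5% CO2; compound pinned; 48 h; CellTiter-Glo, 15 min RT; luminescence. MIPE 11-pt from 0.78 nM, NPC 8-pt from 0.59 nM final. Bortezomib 2.3 µM final as positive control.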

Assay [13] in a line: qHTS of pediatric cancer cell lines to identify multiple opportunities for drug repurposing: Primary screen for SK-N-SH cells (AID 1347098). Further: potency means the concentration at half of the fitted maximal effect; nearly all actives have a fitted effect of over 65% in size. The note with it: SK-N-SH viability, CellTiter-Glo luminescence, 48 h. In short, it runs like this:
(§1)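 Cells (500-1,000/well) rested 5 h, then received compounds for 48 h; metabolically active cells were measured by CellTiter-Glo luminescence. Final concentrations spanned up to 46 µM (MIPE, 11-point) or 0.59 nM-46 µM (NPC, 8-point) in primary screens, 11-point in follow-ups.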

The nature of assay [14]: qHTS of pediatric cancer cell lines to identify multiple opportunities for drug repurposing: Primary screen for BT-12 cells (AID 1347101). Further: potency means the concentration at half of the fitted maximal effect; nearly all actives have a fitted effect of over 25% in size. The note with it: BT-12 viability, CellTiter-Glo luminescence, 48 h. The procedure, abridged: as §1
A short description of assay [15]: qHTS of pediatric cancer cell lines to identify multiple opportunities for drug repurposing: Primary screen for Rh18 cells (AID 1347102). Further: potency means the concentration at half of the fitted maximal effect; nearly all actives have a fitted effect of over 65% in size. The note with it: Rh18 rhabdomyosarcoma viability, CellTiter-Glo luminescence, 48 h. In short, it runs like this:
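Viability after 48 h compound treatment at 37C, 500-1,000 cells/well, read as ATP luminescence with CellTiter-Glo. Primary screens used 11-point (MIPE, 0.78 nM-46 µM) or 8-point (NPC, 0.59 nM-46 µM) final concentrations; follow-up screens used 11-point dilutions.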

A short description of assay [16]: qHTS of pediatric cancer cell lines to identify multiple opportunities for drug repurposing: Primary screen for OHS-50 cells (AID 1347103). Further: potency means the concentration at half of the fitted maximal effect; nearly all actives have a fitted effect of over 40% in size. The note with it: OHS-50 osteosarcoma viability, CellTiter-Glo luminescence, 48 h. In short, it runs like this: as §1
The subject of assay [17] is Zika virus NS2B-NS3 protease (unlinked). The assay can be described thus: Optimization of GU AMC qHTS for Zika virus inhibitors: Unlinked NS2B-NS3 protease assay (AID 1347151). Further: series mostly up to about 52 µM; nearly all actives have a fitted effect of over 80% in size. The procedure, abridged:
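Unlinked protease (25 nM final); buffer 10 mM Tris-HCl pH 8.0 + 0.01% Tween 20; AMC substrate; 15 min RT, dark; Δfluorescence normalized to no-inhibitor/no-enzyme controls; 4-parameter Hill fit.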

Inconclusive results are not listed. Activity calls are given as the source filed them. Unless noted, the call rests on the fitted dose curve; in most records, active means well fitted curve in the direction sought with a large enough effect; inconclusive means small, poorly fitted or top-dose-only effect, or another doubt; inactive means no such curve, though single readings can be large; an effect the other way counts as inactive or inconclusive.

T1 sequence (P78324 whole entry, looked up, the tested form may be a part): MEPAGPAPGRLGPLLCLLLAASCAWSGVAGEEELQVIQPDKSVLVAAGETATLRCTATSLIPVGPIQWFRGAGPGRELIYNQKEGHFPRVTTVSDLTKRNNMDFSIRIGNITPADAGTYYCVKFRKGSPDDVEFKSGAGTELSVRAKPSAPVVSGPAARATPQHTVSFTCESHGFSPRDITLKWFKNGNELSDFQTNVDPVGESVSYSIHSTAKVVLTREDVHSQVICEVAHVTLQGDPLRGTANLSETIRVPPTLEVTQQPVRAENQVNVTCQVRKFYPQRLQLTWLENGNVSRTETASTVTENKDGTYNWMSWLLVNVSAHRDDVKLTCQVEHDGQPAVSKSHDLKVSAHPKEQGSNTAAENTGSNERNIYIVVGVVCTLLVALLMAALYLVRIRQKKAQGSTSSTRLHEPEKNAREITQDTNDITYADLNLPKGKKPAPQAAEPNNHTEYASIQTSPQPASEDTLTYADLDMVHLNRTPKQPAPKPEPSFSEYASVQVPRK
T1 sequence (Q08722 whole entry, looked up, the tested form may be a part): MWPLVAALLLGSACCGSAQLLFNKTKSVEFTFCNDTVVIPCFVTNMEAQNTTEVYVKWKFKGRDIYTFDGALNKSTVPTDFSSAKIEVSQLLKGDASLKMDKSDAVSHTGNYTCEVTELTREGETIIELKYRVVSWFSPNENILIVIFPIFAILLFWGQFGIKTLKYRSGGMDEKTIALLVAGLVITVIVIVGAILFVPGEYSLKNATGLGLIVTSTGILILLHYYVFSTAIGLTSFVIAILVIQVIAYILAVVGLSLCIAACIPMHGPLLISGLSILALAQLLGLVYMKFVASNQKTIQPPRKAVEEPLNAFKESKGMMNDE
Chain of Atrial natriuretic peptide receptor 1 (Homo sapiens) (P16066 whole entry, looked up): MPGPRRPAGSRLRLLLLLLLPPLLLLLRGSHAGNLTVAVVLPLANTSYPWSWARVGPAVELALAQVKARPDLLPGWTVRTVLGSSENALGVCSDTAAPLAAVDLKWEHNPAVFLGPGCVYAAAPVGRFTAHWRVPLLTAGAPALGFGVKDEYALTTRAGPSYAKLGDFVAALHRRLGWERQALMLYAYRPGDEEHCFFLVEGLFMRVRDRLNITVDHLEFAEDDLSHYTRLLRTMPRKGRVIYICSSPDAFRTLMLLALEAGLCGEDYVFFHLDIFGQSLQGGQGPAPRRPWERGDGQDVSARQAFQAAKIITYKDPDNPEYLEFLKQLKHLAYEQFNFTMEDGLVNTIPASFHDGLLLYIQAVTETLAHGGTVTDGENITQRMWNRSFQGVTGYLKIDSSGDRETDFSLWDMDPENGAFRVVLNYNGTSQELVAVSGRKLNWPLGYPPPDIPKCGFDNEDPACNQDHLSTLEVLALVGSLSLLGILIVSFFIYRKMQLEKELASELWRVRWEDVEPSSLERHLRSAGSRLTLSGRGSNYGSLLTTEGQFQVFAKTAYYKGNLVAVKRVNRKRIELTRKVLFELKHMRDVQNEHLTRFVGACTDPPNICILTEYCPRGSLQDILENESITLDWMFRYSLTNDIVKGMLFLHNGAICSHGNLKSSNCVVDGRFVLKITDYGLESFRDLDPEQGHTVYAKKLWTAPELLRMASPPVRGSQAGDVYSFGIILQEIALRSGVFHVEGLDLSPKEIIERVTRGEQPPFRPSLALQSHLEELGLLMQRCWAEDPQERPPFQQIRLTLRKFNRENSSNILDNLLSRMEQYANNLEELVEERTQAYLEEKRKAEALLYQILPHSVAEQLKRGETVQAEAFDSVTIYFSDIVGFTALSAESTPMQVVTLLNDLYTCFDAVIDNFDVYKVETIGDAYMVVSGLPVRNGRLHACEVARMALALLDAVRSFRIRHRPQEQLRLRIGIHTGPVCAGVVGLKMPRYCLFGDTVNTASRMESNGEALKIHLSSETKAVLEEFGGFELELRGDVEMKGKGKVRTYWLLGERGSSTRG

`CC(O)(C(=O)O)C1CCC2(C)C1CCC1(C)C2CCC2C3(C)CCC(O)C(C)(COC4OC(CO)C(O)C(O)C4O)C3CCC21C` (stereo unspecified): the Potency entry in [1] and in [2] was “inactive” each time.

On to `COc1cc(C[C@H]2C(=O)OC[C@@H]2Cc2ccc(OC)c(OC)c2)ccc1O`, for which the Potency result in assay [3] is “inactive”.

Turning to `O=C(O)c1cccc(-c2ccc(-c3cn(C(=O)N4CCCCC4Cc4ccccc4)nn3)cc2)c1` (stereo unspecified), the Potency entry in [1] is “inactive”. Moreover, the Potency is 27.8 µM (active) in [2] and 31.2 µM (active) in [4].

In the case of `CN(C)CCCn1cc(C2=C(c3c[nH]c4ccccc34)C(=O)NC2=O)c2ccccc21`, the Potency result in [3] is “inactive”.

As to `CC(C)C[C@H](C(=O)O)c1cc(-c2ccc(C(F)(F)F)cc2)cc(-c2ccc(C(F)(F)F)cc2)c1`, the figures for the Potency in assay [2] and in assay [4] were 9.87 µM (active) and 15.6 µM (active), respectively.

For `CN[C@H]1CC[C@@H](c2ccc(Cl)c(Cl)c2)c2ccccc21`, the molecule was classed as inactive in [5], in assay [7], in assay [8], in assay [9] and in [10]. Besides, the Potency in assay [6] is 14.7 µM (active); in assay [11], 23.7 µM (active); in assay [12] it was 23.7 µM (active); in [13] it was 10.9 µM (active); in assay [14] it was 21.9 µM (active); in assay [15], 23.7 µM (active). Also, the Potency in assay [16] was 15.5 µM (active).

Take `CCCCCc1ccc(/C=C/C(=O)Nc2cc(Cl)ccc2C(=O)O)cc1`: the Potency result in [1] was “inactive”. In addition, the results for the Potency in [2] and in assay [4] were 8.79 µM (active) and 9.87 µM (active), respectively.

As for `CC1(S(=O)(=O)O)CC(=O)c2ccccc2C1=O` (stereo unspecified), the Potency entry in assay [1] is “inactive”.

Consider `CC(=O)O[C@@]12CO[C@@H]1C[C@H](O)[C@@]1(C)C(=O)[C@H](O)C3=C(C)[C@@H](OC(=O)[C@H](O)[C@@H](NC(=O)OC(C)(C)C)c4ccccc4)C[C@@](O)([C@@H](OC(=O)c4ccccc4)C12)C3(C)C` (stereo partly specified), for which the Potency in [1] was 0.126 µM (active).

As to `CCC(CC)(NC(=O)C(C)C)C(=O)N[C@@H](CCCN=C(N)N)C(=O)NC1(C(=O)NC(c2ccc(F)cc2)c2ccc(F)cc2)CCCC1`, the Potency entry in [1] is “inactive”. Moreover, in assay [17], the call was inactive.

Regarding `COc1cc2c(cc1OC)CN(C(=O)/C=C/c1c(-c3ccccc3)n(C)c3ncccc13)CC2`, the Potency in assay [1] is 20.6 µM (active).

As to `Cc1cc(C)c2c(c1)C(N(Cc1cc(C(F)(F)F)cc(C(F)(F)F)c1)c1nnn(C)n1)CCCN2CC1CCC(C(=O)O)CC1` (stereo unspecified), the Potency in assay [2] and in assay [4] was 22.1 µM (active) each time.
